Experimental data reported in PubChem BioAssay AID1952 (The Scripps Research Institute Molecular Screening Center, 2009).
Among all 2,400 compounds or so, about 1,200 (50%) were called active. No stated cut-off is given here; in the data, active means inhibition above about 24%; inactive means the rest. So high a share suggests a set chosen from earlier hits. These entries were drawn from the full list.

target: Neuropeptides B/W receptor type 1 (Homo sapiens) (UniProt P48145); assay: blockers of human NPBW1 receptor – cell-based, fluorescence, single concentration, confirmation (AID 1952); details: GPR7-expressing cells, calcium fluorescence antagonist mode; at 4.4 µM; hits give high values;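 further: stimulated with the GPR7 agonist NPW; 0% = agonist plus vehicle and 100% = vehicle alone without agonist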
Sequence (P48145 whole entry, looked up): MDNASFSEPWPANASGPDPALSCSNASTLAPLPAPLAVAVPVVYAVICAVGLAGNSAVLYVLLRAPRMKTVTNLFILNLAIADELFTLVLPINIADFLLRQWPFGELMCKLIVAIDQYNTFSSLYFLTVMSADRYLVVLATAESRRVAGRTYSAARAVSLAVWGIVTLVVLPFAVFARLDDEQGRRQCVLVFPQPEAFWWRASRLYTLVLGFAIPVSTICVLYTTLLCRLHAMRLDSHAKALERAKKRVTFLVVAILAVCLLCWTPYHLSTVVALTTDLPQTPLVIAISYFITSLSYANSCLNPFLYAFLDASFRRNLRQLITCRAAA

inhibition, inactive:
CCOC(=O)C1CSC(CC(=O)Nc2ccc(OCC)cc2)C(=O)N1 (stereo unspecified) 2.35%
CS(=O)(=O)Nc1cccc(C2=NN(S(=O)(=O)c3ccccc3)C(c3cccs3)C2)c1 (stereo unspecified) 22.3%
CC1(C)CC(CNCCC(c2ccc(F)cc2)c2ccco2)CCO1 (stereo unspecified) 12.5%
COc1ccccc1N(C(=O)Cn1nnc2ccccc21)C(C(=O)NCc1ccco1)c1ccc(C)o1 (stereo unspecified) 22.8%
Cc1ccccc1Nc1nnc(SCC(=O)c2cc3ccccc3o2)s1 3.71%
Cc1c(CCO)c(=O)n(-c2ccccc2)n1S(=O)(=O)c1ccc(F)cc1 -9.84%
CCn1c2ccc(F)cc2c2nnc(SCCN3CCOCC3)nc21 -14.4%
Cn1c(=O)c([N+](=O)[O-])c(Oc2ccccc2)c2ccccc21 17.2%
CCC(C)c1ccccc1NC(=O)CN(C)CC(=O)Nc1ccccc1SC (stereo unspecified) 19.5%
O=C(NCCNc1ccc([N+](=O)[O-])cc1Cl)c1ccccc1F 18.8%
Cc1cc2c(cc1C)N(Cc1ccccc1)C1=NCCCN12 20.8%
O=[N+]([O-])c1ccc(N(CCO)Cc2ccccc2)c([N+](=O)[O-])c1 23.3%
COc1ccccc1Oc1ccc(S(=O)(=O)Nc2cccnc2)cc1 16.8%
Cc1ccccc1CN1C[C@@H]2C[C@@H](c3cn(C)nc3-c3ccccc3)N3CCC[C@@]23C1=O 21.9%
Oc1cccc(/C=N/Nc2ccc(Cl)nn2)c1O 4.11%
O=S(=O)(c1ccc(OCC(O)CN2CCN(c3ccccc3Cl)CC2)cc1)N1CCOCC1 (stereo unspecified) 11.4%
CCN(CC)CCOCCOc1ccc(Cl)c2ccccc12 20.8%
Cc1cc(OC(C)C(=O)NC2CC(C)(C)NC(C)(C)C2)c2c(C)cc(=O)oc2c1 (stereo unspecified) -2.7%
O=C(CSc1nnc(-c2ccco2)o1)NCC(=O)c1ccccc1 -14.8%
O=C(CCCN1CCc2[nH]c3ccc(F)cc3c2C1)c1ccc(F)cc1 18.6%
CCc1c(C)nc2c(-c3ccccc3)c(C)nn2c1Nc1ccc(NC(C)=O)cc1 4.93%
CC(NCc1ccccc1OC1CCCC1)c1ccccc1 (stereo unspecified) 23.1%
COc1ccc(C(=O)CSc2nnc(COc3ccccc3)n2Cc2ccco2)cc1 19%
CC(C)(C)NCc1cc(Br)ccc1OC1CCCC1 23.2%
COCCN(Cc1cc2cc3c(cc2nc1Cl)OCO3)C(=O)c1cccc(C)c1 -7.71%
O=C(CCc1ccccc1)Nc1ccc(NC(=O)C2CC2)nc1 17.6%
O=C(Nc1ccccc1F)c1ccc2c(c1)OCO2 -16.6%
COc1ccc(NC(=O)C2CCC(CNS(=O)(=O)c3csc(C(N)=O)c3)CC2)cc1OC (stereo unspecified) -15.3%
Cc1ccc(NC(=O)CN2C(=O)NC(C)(c3ccc(Cl)cc3)C2=O)c(Br)c1 (stereo unspecified) 18.8%
O=C(COc1ccc(S(=O)(=O)Nc2cccc(C(F)(F)F)c2)cc1)N1CCOCC1 19.6%
COCCCNC(=S)N1CCN(c2nc(-c3cccc(OC)c3)cs2)CC1 19%
CCOc1ccc(C(=O)NC(=S)Nc2ccc(N3CCOCC3)c(Cl)c2)cc1[N+](=O)[O-] -6.59%
COc1ccc(N=C2SC(C(=O)Nc3ccc(F)cc3)CC(=O)N2C)cc1 (stereo unspecified) 4.38%
O=C(CC(=O)Nc1ccc(Cl)c(Cl)c1)N/N=C/c1ccc(O)cc1 10.9%
CCN1CCN(c2c(Cl)cccc2NC(=O)c2ccc(Br)o2)CC1 21%
CCN(CC)Cc1c(C(=O)OC)nnn1-c1nonc1N -1.39%
Cc1ccc(S(=O)(=O)n2cnc3ccccc32)c(C)c1 -4.27%
CCOc1ncccc1C(=O)NCCc1ccc(OC)cc1 15%
O=C(COc1ccccc1)NCc1ccc2c(c1)OCO2 14.3%
COc1ccccc1CNC(=O)COc1ccc(C)nc1[N+](=O)[O-] 2.95%
COc1ccc(C)cc1NC(=O)NCCCCc1ccccc1 4.53%
Fc1ccc(-c2ccc(-c3nn4c(-c5ccco5)nnc4s3)o2)cc1 8.54%
O=C(CN1C(=O)/C(=C/c2ccccc2F)Sc2ccccc21)NCc1cccnc1 -18%

inhibition, active:
Clc1ccc(-c2cc(C3CCNCC3)[nH]n2)c(Cl)c1 34.3%
CC(C(=O)N1CCN(c2ccccc2F)CC1)c1ccc([N+](=O)[O-])cc1 (stereo unspecified) 42.2%
Cc1cccc(-c2nc3ccc(C(=O)NCCN4CCN(C)CC4)cc3nc2-c2cccc(C)c2)c1 41.8%
N#CC1=C(SCc2ccc(C#N)cc2)N=C(N)C(c2nc(-c3ccccc3)cs2)C12CCCCC2 (stereo unspecified) 44.2%
O=C(Nc1nc(-c2ccc3c(c2)OCO3)cs1)c1ccncc1 55.1%
N=c1c2c(-c3ccccc3)c(-c3ccccc3)n(Cc3ccccc3)c2ncn1CCCO 26.6%
CC(C)(C)CC(C)(C)NCC(O)COCCOc1ccc(Br)cc1 (stereo unspecified) 47.2%
Cc1cc(Cl)ccc1OCCCC(=O)Nc1cccc(-n2cnnn2)c1 27.4%
COc1cccc(CNCCc2c[nH]c3ccccc23)c1OCc1ccccc1F 61.5%
CCC(C(=O)Nc1ccc(C(C)C)cc1)c1ccccc1 (stereo unspecified) 94.1%
CCc1ccc(N(C(=O)c2csnn2)C(C(=O)NC2CCCCC2)c2ccncc2)cc1 (stereo unspecified) 34.2%
Cc1ccc(C(=O)C[n+]2cc(-c3ccccc3)n3c2CCCCC3)cc1 27.9%
CN(c1ccccc1)S(=O)(=O)c1ccc(C(=O)NCCc2ccccc2)cc1 24.1%
CN(C)CCCN(C(=O)c1ccc(S(=O)(=O)N2CCCCCC2)cc1)c1nc2ccc(Br)cc2s1 70.5%
CCN1/C(=C\c2ccc3ccccc3[n+]2CC)Sc2cc(C)ccc21 49.3%
Cc1ccccc1CN1C(=O)c2ccccc2Sc2ccc(C(=O)NCCCN3CCOCC3)cc21 42.4%
O=C(CN1CCN(C(=S)NC2CCCC2)CC1)Nc1ccc(Oc2ccccc2)cc1 28.6%
O=C(Cc1ccc(Cl)cc1)NC(=S)Nc1ccccc1O 84.5%
CC(=O)N1CCCc2cc(S(=O)(=O)N3CCCC(C(=O)N4CCN(c5cccc(Cl)c5)CC4)C3)ccc21 (stereo unspecified) 69.6%
Cc1ccc2nc(C)c3c(c2c1)N(c1ccccc1)CC3 37.9%
COc1ccccc1N1CCN(c2ncnc3sc(C)c(-c4ccccc4)c23)CC1 37.2%
COc1cc(OC)cc(C(=O)N[C@H](C(=O)OCC(=O)NC(C)c2ccccc2)C(C)C)c1 (stereo partly specified) 79.4%
COc1ccc([N+](=O)[O-])cc1N(CC(O)CN(CC(C)C)CC(C)C)S(=O)(=O)c1ccc(C)cc1 (stereo unspecified) 31.9%
O=C(Nc1ccc2ccccc2c1)Nc1ccc2snnc2c1 55.7%
CC(C)OCCCNc1ncnc2c1[nH]c1ccc(F)cc12 39.2%
Nc1nnc(SCC(=O)Nc2ccc3nc(SCC(=O)Nc4ccccc4)sc3c2)s1 59.8%
Cc1cccc(CS(=O)(=O)c2ncc(Cl)c(C(=O)Nc3ccc(F)cc3)n2)c1 51.2%
N=c1n(CCc2ccccc2)c2ccccc2n1Cc1ccccc1F 36.4%
Cc1cc(OCc2ccc(C(=O)Nc3ccc(C(=O)O)cc3)o2)ccc1Cl 44.9%
C=CCSc1nsc(NC(=O)Nc2cccc(C(C)=O)c2)n1 47.2%
c1ccc(C2CNCc3c2ccc2ccccc32)cc1 (stereo unspecified) 89.5%
CN(C)S(=O)(=O)N1CCC(Oc2cccc(C(=O)NCCCC3CCCC3)c2)CC1 40.1%
CCc1ccc(OCC2c3cc(OC)c(OC)cc3CCN2C(C)=O)cc1 (stereo unspecified) 30%
OC(CNCC1CCCO1)Cn1c2ccc(Br)cc2c2cc(Br)ccc21 (stereo unspecified) 78.3%
CCc1ccc2nc(N(CCCN(C)C)C(=O)c3ccc4c(c3)OCCO4)sc2c1 40%
COc1ccc(C2Nc3ccccc3C(=O)N2Cc2ccccc2)cc1Cn1nnc2ccccc21 (stereo unspecified) 31.7%
CCN1CCN(c2ccc([N+](=O)[O-])cc2C(=O)c2ccc(Cl)cc2)CC1 39.6%
COc1ccc(NS(=O)(=O)c2ccc(NC(=S)NC(=O)CC(C)C)cc2)cc1 35.8%
Cc1ccc(O)c(NC(=S)NC(=O)COc2ccc(Br)cc2)c1 88.8%
Cc1ccccc1NC(=S)NC(=O)Cc1ccc(Cl)cc1 70.5%
Clc1ccc(C2CC(c3cccs3)n3ncnc3N2)cc1Cl (stereo unspecified) 31.9%
CCOc1ccc(Cn2nnc(C(=O)NCc3ccccc3)c2N)cc1 52.4%
O=C(NCCCN1CCOCC1)c1ccc2c(c1)N(Cc1cccc(F)c1)C(=O)c1ccccc1S2 24.3%
CC1CN(C(=O)CCC(=O)NCCCN2CCC(Cc3ccccc3)CC2)c2cc(Cl)ccc2O1 (stereo unspecified) 49.4%
CCCOc1ccccc1C1CC(=O)Nc2cc3c(cc21)OCO3 (stereo unspecified) 24.6%
C=CCC1(CC=C)CCCN1C(=O)c1cc(COc2ccc(-n3cncn3)cc2)on1 29.2%
Cc1cccc(NC(=O)c2cccc(C(=O)Nc3cccc(C)c3C)n2)c1C 37.8%
COc1ccc(C(CCNCc2ccccc2F)c2ccc(F)cc2)cc1 (stereo unspecified) 47.2%
